Experimental findings from PubChem BioAssay (EPA / NIEHS) are described below.

By AC50 is commonly meant the midpoint of the concentration-response curve, whichever way the signal moves.

Structures are written as SMILES. Records with an inconclusive call do not appear. Calls of active or inactive are those of the source. The calls were made as follows, unless noted: active = hit-call score of the fitted dose curve at least 0.9, where 1 is the maximum; inactive = score below 0.9.

Experiment [1] can be described thus: CCTE_Shafer_MEA_dev_correlation_coefficient_mean: CCTE's Neural Network Formation Assay for Mean Correlation Coefficient, Shafer Lab (AID 2284093).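 As to AC50: well mean pairwise spike train correlation integrated as AUC over recording days 5 to 12; potency fitted for loss of correlation relative to DMSO vehicle wells.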 In outline:
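Extracellular firing from rat cortical networks on 48-well MEAs, DMSO-referenced, negative fitting direction. Compound present from plating to DIV12; mean pairwise correlation per well integrated over DIV5–12 recordings by trapezoidal AUC.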

The nature of experiment [2]: UKN2_HCS_IMR90_neural_migration: University of Konstanz (UKN) Leist Lab Neural Crest Cell Migration Assay in human induced IMR90 Pluripotent Stem Cells (UKN2) (AID 2284204). The conditions noted are these: actives raise or lower the signal. In outline:
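High-content imaging of calcein-AM and Hoechst stained cells quantifies migration into a stopper-defined gap after 24 h compound exposure. Neural crest cells from IMR90 iPSC migrated 24 h in EGF/FGF N2-S medium before dosing; DMSO baseline.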

The nature of experiment [3]: UKN4_HCS_LUHMES_neurite_outgrowth: University of Konstanz (UKN) Leist Lab Neurite Outgrowth Assay in human LUHMES cells (UKN4) (AID 2284206). The conditions noted are these: actives raise or lower the signal. In outline:
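Human LUHMES cells were differentiated for two days, replated and treated with chemicals for 24 h. Neurite outgrowth was quantified as calcein-stained neurite area by HCS imaging, fitted bidirectionally relative to DMSO.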

A short description of experiment [4]: IUF_NPC1b_proliferation_BrdU_72hr: Leibniz Research Institute for Environmental Medicine (IUF) 72-hour Neural Progenitor Cell Bromodeoxyuridine (BrdU) Proliferation Assay (NPC1b) (AID 2284207). In outline:
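Human fetal cortex-derived (GW 16-19) neural progenitor spheres, 0.25-0.35 mm, one per well in EGF/FGF proliferation medium, exposed to compound for 72 h at 37C, pH 7.2-7.6. BrdU incorporation over the final 16 h read by luminescence ELISA, relative to DMSO.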

Experiment [5] can be described thus: IUF_NPC1a_proliferation_area_72hr: Leibniz Research Institute for Environmental Medicine (IUF) 72-hour Neural Progenitor Cell Proliferation Area Assay (NPC1a) (AID 2284208). In outline: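 Proliferation is scored as sphere area gain in primary human fetal neural progenitors treated for 72 h in EGF/FGF-containing medium. Viability, LDH and BrdU readouts come from the same wells.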

The nature of experiment [6]: IUF_NPC1_viability_72hr: Viability Assessment at 72 hours in the Leibniz Research Institute for Environmental Medicine (IUF) Neural Progenitor Cell Proliferation Assay (NPC1) (AID 2284209). Put shortly: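 Spheres of primary human neural progenitors were plated singly in proliferation medium and treated for 72 h. Mitochondrial reduction of resazurin was then measured by fluorescence and analysed against DMSO controls.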

The nature of experiment [7]: CCTE_Mundy_HCI_Cortical_Synap_Neur_Matur_NeuriteSpotCountPerNeuriteLength: CCTE's Synaptogenesis and Neurite Maturation Assay in rat cortical cells for Neurite Spot Count per Neurite Length, Mundy Lab (AID 2284210). In outline:
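Synaptophysin spots per unit neurite length, measured by automated imaging of MAP2/synaptophysin/Hoechst-stained neurons. Cultures from rat cortex received chemical at DIV 7 with media change through DIV 12; glial growth arrested by AraC at DIV 5; DMSO baseline.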

Experiment [8] can be described thus: CCTE_Mundy_HCI_Cortical_NOG_NeuriteLength: CCTE's Neurite Outgrowth Assay in rat cortical cells for Neurite Length, Mundy Lab (AID 2284213).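 As to AC50: neurites imaged about 48 to 50 h after chemical exposure began.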 In outline:
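First, rat primary cortical cells were plated and, 2 h later, given test chemical as a 1/10 dilution. Finally, βIII-tubulin immunostaining enabled automated imaging of neurite length.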

Experiment [9] is described as follows: CCTE_Mundy_HCI_Cortical_Synap_Neur_Matur_NeuriteLength: CCTE's Synaptogenesis and Neurite Maturation Assay in rat cortical cells for Neurite Length, Mundy Lab (AID 2284214). In outline: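 Cultures of rat primary cortical cells received chemical at DIV 7 and were fixed at DIV 12, after glial arrest with AraC at DIV 5. Neurite length was measured by automated imaging of MAP2 immunofluorescence.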

Experiment [10] can be described thus: CCTE_Mundy_HCI_Cortical_Synap_Neur_Matur_NeuriteSpotCountPerNeuron: CCTE's Synaptogenesis and Neurite Maturation Assay in rat cortical cells for Neurite Spot Count per Neuron Count, Mundy Lab (AID 2284215). In outline:
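Synapse density is scored as synaptophysin spots along neurites per neuron in fixed rat cortical neurons, measured at DIV 12 after chemical dosing at DIV 7. DMSO is the negative control and activity baseline.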

Experiment [11] is described as follows: CCTE_Mundy_HCI_Cortical_Synap_Neur_Matur_SynapseCount: CCTE's Synaptogenesis and Neurite Maturation Assay in rat cortical cells for Synapse Count, Mundy Lab (AID 2284218). In outline: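 Cells were plated, allowed 2 hr to attach, treated with AraC at DIV 5, then exposed to chemicals from DIV 7 until DIV 12. After fixation and MAP2/synaptophysin immunolabelling, synapses per neuron were quantified by automated imaging against DMSO.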

The nature of experiment [12]: CCTE_Mundy_HCI_hN2_NOG_NeuriteCount: CCTE's Neurite Outgrowth Assay in human hN2 cells for Neurite Count, Mundy Lab (AID 2284219; active = hit-call score of the fitted dose curve at least 0.9, where 1 is the maximum). Put shortly:
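In this morphology assay, hNP1-derived neurons received test chemical 2 h post-plating and were fixed two days later in warm paraformaldehyde/sucrose containing Hoechst 33342. Neurites, labelled by rabbit anti-βIII-tubulin (1:800) and Alexa Fluor-488 (1:500), were counted automatically.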

A short description of experiment [13]: CCTE_Mundy_HCI_hN2_NOG_NeuriteLength: CCTE's Neurite Outgrowth Assay in human hN2 cells for Neurite Length, Mundy Lab (AID 2284220; active = hit-call score of the fitted dose curve at least 0.9, where 1 is the maximum). In outline:
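Plate hNP1-derived neurons, then add chemical 2 h later as a 1/10 dilution. Stain with anti-βIII-tubulin then Alexa Fluor-488 secondary, and image automatically to measure neurite length.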

Experiment [14] is described as follows: CCTE_Mundy_HCI_hN2_NOG_NeuronCount: CCTE's Neurite Outgrowth Assay in human hN2 cells for Neuron Count, Mundy Lab (AID 2284221; active = hit-call score of the fitted dose curve at least 0.9, where 1 is the maximum). Put shortly: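 Read-out is the number of betaIII-tubulin-positive neurons imaged by automated high-content analysis, with DMSO as negative control.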
A short description of experiment [15]: CCTE_Mundy_HCI_Cortical_Synap_Neur_Matur_CellBodySpotCount: CCTE's Synaptogenesis and Neurite Maturation Assay in rat cortical cells for Cell Body Spot Count, Mundy Lab (AID 2284223). In outline:
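Synapse number at neuronal cell bodies was quantified as synaptophysin puncta per neuron in rat cortical cultures exposed from DIV 7 to DIV 12. Values were normalised to DMSO.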

Experiment [16] is described as follows: CCTE_Mundy_HCI_Cortical_Synap_Neur_Matur_BPCount: CCTE's Synaptogenesis and Neurite Maturation Assay in rat cortical cells for Branch Point Count, Mundy Lab (AID 2284211). Put shortly:
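HCI read-out of branch points from MAP2/synaptophysin/Hoechst immunofluorescence; rat cortical cultures, AraC DIV 5, dosing DIV 7, fixed DIV 12; fit in positive direction vs DMSO baseline.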

Experiment [17] in a line: CCTE_Mundy_HCI_Cortical_NOG_NeuriteCount: CCTE's Neurite Outgrowth Assay in rat cortical cells for Neurite Count, Mundy Lab (AID 2284212).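 Also: cells fixed about two days after chemical exposure began.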 In outline: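 Rat cortical primary cells; compound added 2 h post-plating, 1/10 dilution of working solution. Anti-betaIII-tubulin/AF488 ICC; ArrayScan neurite count vs DMSO.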
A short description of experiment [18]: CCTE_Mundy_HCI_Cortical_Synap_Neur_Matur_NeuriteCount: CCTE's Synaptogenesis and Neurite Maturation Assay in rat cortical cells for Neurite Count, Mundy Lab (AID 2284222).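 As to outcome: exposure from day 7 to day 12 in vitro with readout at day 12.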 Put shortly:
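In this multiplexed morphology readout, rat primary cortical neurons are fixed at DIV 12 following dosing at DIV 7 and stained for MAP2, synaptophysin and nuclei. High-content image analysis yields neurite count.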

A short description of experiment [19]: CCTE_Mundy_HCI_hNP1_Pro_ResponderAvgInten: CCTE's Proliferation Assay in human neuroprogenitor cells, Mundy Lab (AID 2284224; active = hit-call score of the fitted dose curve at least 0.9, where 1 is the maximum). Put shortly: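 Proliferation was scored as BrdU labelling intensity in human neural progenitors derived from WA09 embryonic cells, measured 26.25 hours after chemical dosing. Activity was fitted relative to DMSO.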
The nature of experiment [20]: TAMU_PeakParms_SingleDonor1434_Chronotropy: Texas A&M University (TAMU) 1.5-hr Human Induced Pluripotent Stem Cell (iPSC)-derived Cardiomyocytes Calcium (Ca+2) Flux Assay for Cardiotoxicity: Chronotropy (changes in peak frequency) (AID 2284217). The conditions noted are these: actives raise or lower the signal. In outline:
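Using fluorescent Ca2+ flux, average beats per second are measured in human iPSC-derived cardiomyocytes treated 90 min (0.5% DMSO vehicle, 0.2–100 uM). Non-beating data points are removed; activity is modeled in both directions relative to DMSO controls.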

Regarding `O=C1NC(=O)C(c2ccccc2)(c2ccccc2)N1`, the result in experiment [1], in experiment [2], in [3], in experiment [4], in [5] and in experiment [6] was inactive. In addition, the compound was called inactive in experiment [7], in experiment [8], in experiment [9], in experiment [10], in experiment [11] and in [12]. Moreover, the compound was classed as inactive in experiment [13], in [14] and in experiment [15].

Turning to `OCC(O)CO`, the compound was called inactive in experiment [1], in [3], in [4], in [5], in experiment [6] and in [7]. The compound was called inactive in experiment [16], in experiment [17], in experiment [8], in experiment [9], in [10] and in experiment [11]. Also, the outcome in [18], in experiment [15] and in experiment [19] was inactive.

For `CN(C)CCCN1c2ccccc2Sc2ccc(Cl)cc21`, the AC50 in [1] was 5.87 µM (active); in experiment [2], 8.89 µM (active); in [3], 6.73 µM (active); in experiment [4], 4.53 µM (active); in experiment [5], 11.8 µM (active); in experiment [6], 18.8 µM (active). In addition, the AC50 is 28.4 µM (active) in experiment [7]; 12.8 µM (active) in experiment [16]; 10.7 µM (active) in experiment [8]; 12.8 µM (active) in experiment [9]; 11.8 µM (active) in experiment [10]; 11.8 µM (active) in experiment [11]. Moreover, the AC50 in experiment [12] was 11 µM (active); in experiment [13] it was 14.3 µM (active); in experiment [14], 9.61 µM (active); in [18], 21.1 µM (active). Besides, the compound was classed as inactive in experiment [15] and in [19].

For `COC(=O)[C@H]1[C@H]2C[C@@H]3c4[nH]c5cc(OC)ccc5c4CCN3C[C@H]2C[C@@H](OC(=O)c2cc(OC)c(OC)c(OC)c2)[C@@H]1OC`, in [1], the AC50 is 10 µM (active). In addition, in [20], the result was inactive.

`Nc1nc(=S)c2[nH]cnc2[nH]1`: the AC50 in experiment [20] was 89.6 µM (active).

Take `CC(=O)CC(c1ccccc1)c1c(O)c2ccccc2oc1=O` (stereo not drawn): the compound was called inactive in [1], in [4], in experiment [5], in experiment [6], in [7] and in [16]. In addition, the result in experiment [17], in experiment [8], in experiment [9], in [10], in experiment [11] and in experiment [18] was inactive. For the same compound, the call in [15] and in experiment [19] was inactive.

As to `O=C(O)CC(O)(CC(=O)O)C(=O)O`, the result in experiment [20] was inactive.

As for `Cc1occc(=O)c1O`, in experiment [20], the result was inactive.

Consider `CCc1nc(N)nc(N)c1-c1ccc(Cl)cc1`, for which the outcome in experiment [20] was inactive.
